# Values of other authors, collected in PubChem BioAssay AID977611.
# Screen size: about 3,900 compounds; about 3,900 (100%) were called active. The limit is not given here; nearly all actives have Kd up to about 4200 µM. The set was probably picked from earlier hits. The list shows a part of the results. Where a SMILES comes first, the peptide text is derived from it. Square brackets hold non-standard residues; d marks the D form. Peptide text beside a SMILES is read from it. [ ]: non-standard residue; d: D form. Orn(CH(NH2)2) = NC(N)NCCC[C@H](N)C(=O)O
# Experiment: PubChem AID 977611
# Conditions: PDB protein-ligand complexes, literature Kd
molecule,measurement,setting,value
Nc1ncnc2c1ncn2[C@@H]1O[C@H](CO[P+](O)(O)O[P+](O)(O)O[P+](O)(O)O[P+](O)(O)O[P+](O)(O)OC[C@H]2O[C@@H](n3cnc4c(N)ncnc43)[C@H](O)[C@@H]2O)[C@@H](O)[C@H]1O,Kd,"protein: Adenylate kinase, PDB entry 4w5j",0.057 µM (active)
Nc1ncnc2c1ncn2[C@@H]1O[C@H](CO[P+](O)(O)O[P+](O)(O)OC[C@H]2O[C@H](O)[C@H](O)[C@@H]2O)[C@@H](O)[C@H]1O,Kd,"protein: Poly [ADP-ribose] polymerase 14 MACRO DOMAIN 1, PDB entry 3q6z",192 µM (active)
same,Kd,"protein: Poly [ADP-ribose] polymerase 14 MACRO DOMAIN 1 and 2, PDB entry 3vfq",6.4 µM (active)
same,Kd,"protein: Poly [ADP-ribose] polymerase 14 MACRO DOMAIN 2, PDB entry 3q71",6 µM (active)
same,Kd,"protein: Poly [ADP-ribose] polymerase 14 MACRO DOMAIN 3, PDB entry 4abk",1.9 µM (active)
NC(=O)C1=CN([C@H]2O[C@H](CO[P+](O)(O)O[P+](O)(O)OC[C@H]3O[C@@H](n4cnc5c(N)ncnc54)[C@H](O)[C@@H]3O)[C@@H](O)[C@H]2O)C=CC1,Kd,"protein: Redox-sensing transcriptional repressor rex, PDB entry 3wgg",39.9 µM (active)
H-PDVSSSTA-OH,Kd,"protein: Speckle-type POZ protein, SPOPMATH, PDB entry 3ivq",76.1 µM (active)
CC(=O)N1CCC[C@H]1C(=O)N[C@@H](Cc1c[nH]c2ccccc12)C(=O)N[C@@H](C)C(=O)N[C@H](C(=O)N[C@@H](CS)C(=O)N[C@@H](CC(=O)O)C(=O)N[C@@H](CO)C(N)=O)[C@@H](C)O,Kd,"protein: Thiol:disulfide interchange protein DsbAC30S, PDB entry 4od7",8.3 µM (active)
H-PHGGSWGQP-OH,Kd,"protein: POM2 Fab, PDB entry 4j8r",0.02 µM (active)
C[C@H](NC(=O)[C@H](Cc1c[nH]c2ccccc12)NC(=O)[C@H](CC(N)=O)NC(=O)[C@@H](N)CC(N)=O)C(=O)N[C@@H](CC(=O)O)C(=O)N[C@@H](Cc1ccccc1)C(=O)N[C@@H](CO)C(=O)N[C@@H](CO)C(=O)N[C@H](C(=O)N[C@@H](Cc1c[nH]c2ccccc12)C(=O)N1CCC[C@H]1C(=O)O)[C@@H](C)O (H-NNWADFSSTWP-OH),Kd,"protein: Adaptor protein complex AP-2, subunit beta-1, PDB entry 3hs9",0.49 µM (active)
NCCCC[C@H](NC(=O)[C@H](CO)NC(=O)[C@@H]1CCCN1)C(=O)N[C@@H](CCCCN)C(=O)N[C@@H](CCCNC(N)N)C(=O)N[C@@H](CCCCN)C(=O)N[C@@H](CCCNC(N)N)C(=O)N[C@@H](CO)C(=O)N[C@@H](CCCNC(N)N)C(=O)N[C@@H](Cc1c[nH]c2ccccc12)C(=O)N[C@@H](CC(N)=O)C(=O)N[C@@H](CCC(N)=O)C(=O)N[C@@H](CC(=O)O)C(=O)O (H-PSKK[Orn(CH(NH2)2)]K[Orn(CH(NH2)2)]S[Orn(CH(NH2)2)]WNQD-OH),Kd,"protein: the C-terminal RRM (RRM3) of human U2AF65, PDB entry 1opi",0.05 µM (active)
C[C@H](NC(=O)[C@H](Cc1c[nH]c2ccccc12)NC(=O)[C@H](CC(N)=O)NC(=O)[C@H](CC(N)=O)NC(=O)[C@@H]1CCCN1)C(=O)N[C@@H](CC(=O)O)C(=O)N[C@@H](Cc1ccccc1)C(=O)N[C@@H](CO)C(=O)N[C@@H](CO)C(=O)N[C@H](C(=O)N[C@@H](Cc1c[nH]c2ccccc12)C(=O)N1CCC[C@H]1C(=O)O)[C@@H](C)O (H-PNNWADFSSTWP-OH),Kd,"protein: Adaptor protein complex AP-2, alpha 2 subunit, PDB entry 3hs8",5 µM (active)
H-PDWDFN-NH2,Kd,"protein: AP-1 COMPLEX SUBUNIT GAMMA-LIKE 2, PDB entry 3zhf",120 µM (active)
CCCCCCCC(=O)OC[C@H](CO[P+](O)(O)OC[C@H](N)C(=O)O)OC(=O)CCCCCCC,Kd,"protein: Matrix protein p17, PDB entry 2lyb",35 µM (active)
CCCCCCCC(=O)OC[C@H](CO[P+](O)(O)OCC[N+](C)(C)C)OC(=O)CCCCCCC,Kd,"protein: Matrix protein p17, PDB entry 2lya",65 µM (active)
CC(C)C[C@H](CNC(=O)c1ccncc1)Cc1ccc2c(c1C(=O)O)OCO2,Kd,"protein: HIV INTEGRASE, PDB entry 4cj4",432 µM (active)
CC(C)C[C@H](CNC(=O)c1cccnc1)Cc1ccc2c(c1C(=O)O)OCO2,Kd,"protein: HIV integrase, PDB entry 4cjp",481 µM (active)
CC(C)C[C@H](CNC(=O)CCCN)Cc1ccc2c(c1C(=O)O)OCO2,Kd,"protein: HIV integrase, PDB entry 4ck3",268 µM (active)
CC(C)C[C@H](CNC(=O)Cc1c[nH]c2ccccc12)Cc1ccc2c(c1C(=O)O)OCO2,Kd,"protein: HIV integrase, PDB entry 4cjq",256 µM (active)
NC(=O)CC[C@H](NC(=O)c1ccc(O[C@@H]2O[C@H](CO)[C@H](O)[C@H](O)[C@H]2O)cc1)C(=O)N[C@@H](CCCNC(N)N)C(=O)N[C@@H](CO)C(N)=O,Kd,"protein: PA-I galactophilic lectin, PDB entry 4lkd",4.5 µM (active)
NC(=O)CNC(=O)[C@H](Cc1c[nH]c2ccccc12)NC(=O)c1ccc(O[C@@H]2O[C@H](CO)[C@H](O)[C@H](O)[C@H]2O)cc1,Kd,"protein: PA-I galactophilic lectin, PDB entry 4lke",4.3 µM (active)
NCCCC[C@H](NC(=O)[C@H](Cc1c[nH]c2ccccc12)NC(=O)c1ccc(O[C@@H]2O[C@H](CO)[C@H](O)[C@H](O)[C@H]2O)cc1)C(=O)N[C@@H](Cc1ccc(O)cc1)C(N)=O,Kd,"protein: PA-I galactophilic lectin, PDB entry 4lkf",4.3 µM (active)
CC[C@H](C)[C@H](NC(=O)[C@@H]1CCCN1C(=O)[C@H](CCCNC(N)N)NC(=O)[C@@H]1CCCN1C(=O)[C@@H]1CCCN1)C(=O)N[C@@H](Cc1ccc(O)cc1)C(=O)N[C@@H](CC(N)=O)C(=O)O (H-PP[Orn(CH(NH2)2)]PIYN-OH),Kd,"protein: Chaperone protein DnaK, PDB entry 4ezq",6.3 µM (active)
CC(C)C[C@H](NC(=O)[C@H](Cc1ccc(O)cc1)NC(=O)[C@@H]1CCCN1C(=O)[C@@H]1CCCN1)C(=O)N1CCC[C@H]1C(=O)N[C@@H](CCCNC(N)N)C(=O)N1CCC[C@H]1C(=O)N[C@@H](CCCNC(N)N)C(=O)O (H-PPYLP[Orn(CH(NH2)2)]P[Orn(CH(NH2)2)]-OH),Kd,"protein: Chaperone protein DnaK, PDB entry 4ezo",0.3 µM (active)
CC[C@H](C)[C@H](NC(=O)[C@@H](NC(=O)[C@@H]1CCCN1C(=O)[C@H](CCCNC(N)N)NC(=O)[C@H](CCCNC(N)N)NC(=O)[C@@H]1CCCN1)C(C)C)C(=O)N[C@@H](CCSC)C(=O)N[C@@H](CCCNC(N)N)C(N)=O (H-P[Orn(CH(NH2)2)][Orn(CH(NH2)2)]PVIM[Orn(CH(NH2)2)]-NH2),Kd,"protein: Chaperone protein DnaK, PDB entry 4ezt",7.4 µM (active)
CC[C@H](C)[C@H](NC(=O)[C@H](CO)NC(=O)[C@H](CCCCN)NC(=O)[C@@H](NC(=O)[C@H](Cc1cnc[nH]1)NC(=O)[C@H](CCC(=O)O)NC(=O)[C@@H]1CCCN1C(=O)[C@H](CCCNC(N)N)NC(=O)[C@@H]1CCCN1C(=O)[C@H](C)NC(=O)[C@@H](NC(=O)[C@@H](NC(=O)[C@@H]1CCCN1C(=O)[C@@H]1CCCN1)C(C)C)[C@@H](C)CC)[C@@H](C)O)C(=O)N[C@@H](Cc1ccc(O)cc1)C(=O)N[C@H](C(=O)N[C@@H](CCCNC(N)N)C(=O)N[C@@H](CO)C(=O)O)[C@@H](C)O (H-PPVIAP[Orn(CH(NH2)2)]PEHTKSIYT[Orn(CH(NH2)2)]S-OH),Kd,"protein: the SH3 Domain of ?PIX, PDB entry 2df6",1.05 µM (active)
